Results: PubChem BioAssay (NCI)
Compounds without any hit were thinned out: in the full panel of roughly 83,000, 20% have a hit.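 Interpretation: 100, growth as untreated; towards 0, rising growth inhibition; 0, no net growth; 0 to -100, cell death. Compounds scoring below 10 were considered active.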 A number with no mark means an inactive call. Calls of active or inactive are those of the source.

Legend:
Assay in all cases: NCI-60 one-dose screen, 48 h (100 = growth as untreated, 0 = no growth, -100 = all killed)
Conditions in all cases: 10 µM
SNB-75 CNS = system: SNB-75 CNS
SNB-19 CNS = system: SNB-19 CNS
U251 CNS = system: U251 CNS
PC-3 prostate = system: PC-3 prostate
SK-MEL-5 melanoma = system: SK-MEL-5 melanoma
UACC-62 melanoma = system: UACC-62 melanoma
LOX IMVI melanoma = system: LOX IMVI melanoma
SK-MEL-28 melanoma = system: SK-MEL-28 melanoma
SK-MEL-2 melanoma = system: SK-MEL-2 melanoma
SN12C renal = system: SN12C renal
UO-31 renal = system: UO-31 renal
TK-10 renal = system: TK-10 renal
ACHN renal = system: ACHN renal
CAKI-1 renal = system: CAKI-1 renal
A498 renal = system: A498 renal
MOLT-4 leukemia = system: MOLT-4 leukemia
SR leukemia = system: SR leukemia
CCRF-CEM leukemia = system: CCRF-CEM leukemia
EKVX NSCLC = system: EKVX NSCLC

Row | Compound | growth (SNB-75 CNS) | growth (SNB-19 CNS) [%] | growth (U251 CNS) | growth (PC-3 prostate) | growth (SK-MEL-5 melanoma) | growth (UACC-62 melanoma) | growth (LOX IMVI melanoma) | growth (SK-MEL-28 melanoma) | growth (SK-MEL-2 melanoma) | growth (SN12C renal) | growth (UO-31 renal) | growth (TK-10 renal) | growth (ACHN renal) | growth (CAKI-1 renal) | growth (A498 renal) | growth (MOLT-4 leukemia) | growth (SR leukemia) | growth (CCRF-CEM leukemia) | growth (EKVX NSCLC) [%]
1 | CC(C)(C#N)Nc1ccccc1 | 79.5% | 98.9 | 95.4% | 108% | 107% | 98.5% | 97.8% | 111% | 109% | 98.8% | 103% | 115% | 97.8% | 83.5% | 103% | 102% | 116% | – | –
2 | COc1ccc(-c2nn(-c3cccc(NC(=O)Nc4ccc(Cl)c(C(F)(F)F)c4)c3)cc2-c2ccncc2)cc1Cl | 25.6% | 32.2 | -41.1% (active) | 2.84% (active) | 14.7% | -2.96% (active) | 19.9% | 23% | – | 21.1% | -11.2% (active) | 10.3% | 12.6% | 9.1% (active) | -0.894% (active) | -6.09% (active) | -18.4% (active) | -3.16% (active) | –
3 | CN1CC[C@@H](c2c(O)cc(O)c3c(=O)cc(-c4ccccc4Cl)oc23)[C@@H](O)C1 | -71.9% (active) | 13.6 | 8.62% (active) | -48.9% (active) | -38.5% (active) | -48.8% (active) | 5.25% (active) | – | -40.7% (active) | 26.8% | -5.67% (active) | 0.554% (active) | -14.1% (active) | 5.1% (active) | – | -6.09% (active) | -4.82% (active) | -9.53% (active) | –
4 | COc1ccc(-c2cc(/C=C3\C(=O)Nc4ccc(OC)cc43)[nH]n2)cc1 | -18.7% (active) | 62.1 | 37.8% | 15.8% | 31% | 39.4% | 40.3% | 57% | 23.4% | 42.7% | 40.6% | 48.9% | 52.5% | 33% | 23.3% | 27% | 20.1% | 18.1% | –
5 | COc1ccc(Nc2ccnc(NCCNc3ccnc4cc(Cl)ccc34)n2)cc1 | 78.9% | 67.4 | 59.1% | 30.1% | -50.8% (active) | 74.9% | 8.82% (active) | -29% (active) | 71.8% | 57.7% | 44.8% | 71.6% | 57.3% | 60.6% | 37.3% | 18% | – | 42.1% | –
6 | O=C1OCC2=C1C(c1cccc(Br)c1)c1cc3c(cc1N2CCO)CCC3 (configuration not stated) | 37.5% | 28.8 | 5.68% (active) | 22.4% | -12.6% (active) | 20.2% | 15.5% | 62% | – | 21.2% | 33.9% | 62.6% | 20.9% | 20.8% | – | 14.1% | 28.5% | 8.55% (active) | –
7 | CC(C)(Cl)CCC1=C(Cl)C(=O)c2ccccc2C1=O | 30.7% | 89 | 49.9% | 32.8% | -34.8% (active) | 2.45% (active) | 20.6% | 56.9% | 79.1% | 79.9% | 36.5% | 124% | 26.3% | 96% | 27.4% | -16.2% (active) | -25.3% (active) | -33.9% (active) | –
8 | O=C(Nc1ccc(CN2CCc3nc4cc(O)c(O)cc4cc32)cc1)c1ccc(Cl)c(Cl)c1 | 89.2% | 96.7 | 105% | 101% | 90.7% | 97% | 104% | 96.8% | 105% | 97.4% | 88.9% | 122% | 98.2% | 96.4% | 103% | 106% | 94.5% | 78% | –
9 | O=C1C(=O)c2ccccc2C(O)=C1CCCc1ccc(C2CCCCCC2)cc1 | 49.3% | 52.8 | 46.1% | 20.9% | 25.2% | 46.6% | 16.5% | 49.7% | 88.1% | 53.4% | 24.2% | 61% | 38.6% | -34.2% (active) | – | 49.2% | 38% | 34.7% | 24.9
10 | COc1ccc(-n2c(SCc3cc(OC)c(OC)c(OC)c3)nc3ccc(C)cc3c2=O)cc1 | 44.4% | 83.7 | 69.1% | 75% | 54.9% | 56.7% | 63% | 74% | 64.8% | 82.2% | 47.2% | 94.2% | 66.7% | 54.2% | 38% | 56% | 23% | – | –
11 | Fc1ccc(-c2nnc(-c3c(-c4ccc(F)cc4)nc4ccccn34)o2)cc1 | 37.4% | 92.8 | 81.2% | 84.6% | 80.4% | 92.2% | 65.4% | 85% | 120% | 77.2% | 83.8% | 102% | 83.2% | 91.1% | 62% | 100% | 47.3% | 95.4% | 95.3
12 | Cc1ccc(N=Nc2c(N)nc(N)[nH]c2=O)cc1C | 104% | 110 | 103% | 95.7% | 101% | 109% | 96% | 115% | – | 105% | 72.5% | 110% | 106% | 94.4% | 103% | 93.2% | 88.3% | 95.2% | –
13 | CCOC(=O)c1ccc(NC(=O)Nc2ncc(Cl)cc2Cl)cc1 | 119% | 106 | 99.2% | 77% | 104% | 87% | 110% | 106% | 102% | 86.8% | 96.4% | 108% | 107% | – | 91.9% | 93.2% | 95.9% | 81.7% | 111
14 | CCOC(=O)C1CCc2c(ccc3ccccc23)N1CCC#N (configuration not stated) | 74.2% | 99 | 89.7% | 84.9% | 89.2% | 91% | 85.7% | 91.2% | 134% | 98.7% | 74.9% | 116% | 115% | 80.2% | – | 77.9% | 63% | 89.2% | 92.8
15 | N=c1nc(N)ncn1-c1ccccc1 | 86.5% | 98.2 | 95.1% | 96.8% | 102% | 93.5% | 94.9% | 98.6% | 106% | 87.3% | 94.5% | 102% | 101% | 97.9% | 83.8% | 109% | 97.4% | 84.9% | 99.7
16 | Cc1ccc(S(=O)(=O)Oc2ccc3c4c(c(=O)oc3c2)CCCCC4)cc1 | 76.2% | 86.8 | 38.7% | 33.5% | 20.5% | 56.5% | 62.8% | 79.5% | – | 66.2% | 64.6% | 74.3% | 78.7% | 59.6% | 61.8% | 42.2% | 2.57% (active) | – | –
17 | FC(F)(F)c1ccc(-c2cnc(-n3cc(COCCN4CCCCC4)nn3)nc2NC2CCCCCC2)cc1 | 11.5% | 84.2 | -74.5% (active) | 7.37% (active) | -91% (active) | -79.2% (active) | -55.8% (active) | -90.5% (active) | – | 60.4% | -6.86% (active) | -14% (active) | 35.7% | 46.6% | 66% | -24.1% (active) | -37.4% (active) | -5.93% (active) | –
18 | CN(C)CCN1C(=O)c2cccc3cc(N)cc(c23)C1=O | -5.61% (active) | 24.5 | 18.4% | 12.6% | 8.79% (active) | 13.3% | 6.24% (active) | – | 29.1% | 30.9% | -26.8% (active) | 32.9% | -30.3% (active) | 3% (active) | 41.8% | -2.12% (active) | 8.08% (active) | 13.6% | 45.2
19 | CCOC(=O)N/N=C\C(C)=N\NC(=O)OCC | 92.1% | 98.5 | 92.7% | 93% | 109% | 99.3% | 96.2% | 103% | 111% | 94.6% | 85.1% | 98.8% | 99.4% | 90.1% | 103% | 101% | 96.6% | 93.6% | –
20 | COc1ccc(C2=NN(C(=O)c3ccc(S(C)(=O)=O)cc3)C(c3ccc(OC)c(OC)c3)C2)c(OC)c1 (configuration not stated) | 94% | 99.1 | 106% | 90.9% | 90% | 95.2% | 103% | 112% | – | 100% | 74.9% | 116% | 102% | 93.1% | 98.5% | 92.2% | 97.2% | 103% | 98.7
21 | COc1ccc2c(c1)[n+]([O-])c(C#N)c(NC(=O)c1ccco1)[n+]2[O-] | 110% | 95.6 | 98.5% | 179% | 79.3% | 98.2% | 95.1% | 120% | 101% | 110% | – | 112% | 95.1% | 96.5% | – | 93.3% | 87.4% | 220% | 119
22 | O=C(NC(Cc1ccc(O)cc1)C(=O)N=Nc1c(O)[nH]c2ccccc12)c1ccccc1 (configuration not stated) | 96.2% | 96.9 | 97.7% | 98.5% | 92.4% | 88.1% | 89.1% | 109% | – | 97.6% | 74.9% | 97.7% | 114% | 98.9% | 109% | 92.1% | 92.7% | 89.6% | 97.3
23 | COc1ccc(S(=O)(=O)Nc2c(/C=C\c3cc(OC)c(OC)c(OC)c3)ccc(OC)c2O)cc1 | 31.3% | 48.5 | 6.01% (active) | 30.5% | -17% (active) | 38.6% | 15.5% | 58.2% | 3.84% (active) | 20.9% | 39.9% | 39.9% | 22.7% | 32.9% | -19.9% (active) | 8.7% (active) | 10.5% | 13.5% | –
24 | Cc1ccc(C(=O)N2C/C(=C/c3ccccc3)C(=O)/C(=C/c3ccccc3)C2)cc1 | 67.9% | 83 | 47% | 65.3% | 58.9% | 76.9% | – | 79.8% | 80.2% | 79.5% | 56.6% | 96.7% | 72.6% | 63.2% | 71.7% | 32.6% | -12.4% (active) | 23.3% | –
25 | Cn1c(N)c(N=Nc2ccc(S(=O)(=O)Nc3nccs3)cc2)c(=O)n(C)c1=O | 94.1% | 104 | 99.2% | 90.5% | 104% | 106% | 89.4% | 112% | – | 97% | 68.6% | 98.7% | 102% | 95.4% | 96.9% | 92.6% | 95.2% | 95.8% | –
26 | N#Cc1ncc(-c2ccc(C(F)(F)F)cc2)c(NCc2cc(C(F)(F)F)cc(C(F)(F)F)c2)n1 | 37.9% | 29.8 | 27.3% | 1.54% (active) | 75.3% | 19.4% | 14.9% | 39.3% | -2.7% (active) | 21.8% | 26.1% | 47.4% | 0.868% (active) | 17.9% | – | 21.9% | 12.1% | 10.5% | –
27 | O=C1/C(=C/c2ccc([N+](=O)[O-])o2)Oc2ccccc21 | 74.7% | 89.4 | 47.5% | 42.8% | 55.7% | -55% (active) | -60.7% (active) | 21.5% | 17.2% | -2.18% (active) | -61.5% (active) | -55.8% (active) | -9.64% (active) | -4.42% (active) | 70.3% | – | 9.39% (active) | -1.87% (active) | –
28 | O=c1c2ccccc2nc(SCCN2CCCCC2)n1CCc1ccccc1 | 87% | 102 | 86.7% | 89.2% | 76.7% | 97.8% | 81.6% | 101% | 102% | 81.5% | 57.2% | 97.2% | 102% | 73.9% | 83.1% | – | – | – | 70.7
